From paper PMC4336329 (PLoS ONE, 2015)
The campaign covered roughly 310,000 compounds. About 2,200 (0.71%) showed an effect of 50% or more. Effects have a minus sign here. Shown is part of a subset that was picked to be rich in strong results.

The compounds below were run against human ether-à-go-go-related gene (hERG) potassium channel (human, UniProt Q12809) (assay: primary screen, population patch clamp on CHO cells stably expressing hERG; higher = less effect of the substance).
Chain of human ether-à-go-go-related gene (hERG) potassium channel (Q12809 whole entry, looked up): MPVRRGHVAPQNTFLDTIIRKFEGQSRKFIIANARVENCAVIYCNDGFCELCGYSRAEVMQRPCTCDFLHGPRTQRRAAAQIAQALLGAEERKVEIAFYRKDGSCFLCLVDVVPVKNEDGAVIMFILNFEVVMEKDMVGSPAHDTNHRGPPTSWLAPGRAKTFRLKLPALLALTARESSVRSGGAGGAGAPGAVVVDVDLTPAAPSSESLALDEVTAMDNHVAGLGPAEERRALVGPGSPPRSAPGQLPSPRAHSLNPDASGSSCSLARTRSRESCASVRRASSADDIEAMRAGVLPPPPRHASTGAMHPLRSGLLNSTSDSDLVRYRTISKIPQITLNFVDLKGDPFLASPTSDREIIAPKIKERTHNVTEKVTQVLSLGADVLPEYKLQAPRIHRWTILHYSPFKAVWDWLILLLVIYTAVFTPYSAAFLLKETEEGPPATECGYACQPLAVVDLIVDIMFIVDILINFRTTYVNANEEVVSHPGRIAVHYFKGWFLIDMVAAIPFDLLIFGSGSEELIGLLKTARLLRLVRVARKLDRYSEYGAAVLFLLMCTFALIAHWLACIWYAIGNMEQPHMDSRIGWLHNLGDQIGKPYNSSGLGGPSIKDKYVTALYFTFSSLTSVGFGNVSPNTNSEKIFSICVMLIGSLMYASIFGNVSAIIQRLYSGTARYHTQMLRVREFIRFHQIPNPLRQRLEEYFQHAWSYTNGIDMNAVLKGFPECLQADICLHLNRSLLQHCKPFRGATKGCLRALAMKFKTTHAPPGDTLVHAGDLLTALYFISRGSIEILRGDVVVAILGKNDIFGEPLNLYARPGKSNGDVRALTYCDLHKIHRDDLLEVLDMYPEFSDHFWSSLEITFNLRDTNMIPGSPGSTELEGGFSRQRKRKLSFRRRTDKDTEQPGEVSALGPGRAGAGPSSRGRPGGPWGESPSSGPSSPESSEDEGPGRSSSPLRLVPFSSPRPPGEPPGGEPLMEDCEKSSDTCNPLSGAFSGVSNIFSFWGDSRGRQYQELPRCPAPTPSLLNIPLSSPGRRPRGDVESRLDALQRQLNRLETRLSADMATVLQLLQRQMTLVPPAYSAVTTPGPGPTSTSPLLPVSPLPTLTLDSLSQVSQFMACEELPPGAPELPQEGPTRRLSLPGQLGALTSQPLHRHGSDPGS

Compound	hERG current change (%, negative = inhibition) at 1uM [%]
Cc1ccc2nc(N3CCN(C)CC3)c(C#N)cc2c1	-10
COc1ccccc1-n1c(-c2ccccc2)c[n+]2c1CCc1ccccc1-2.[Br-]	-34.7
COc1cc2c(=O)n(CCC(=O)NCC3CCCO3)c(=O)n(CC(=O)Nc3ccc(C)c(C)c3)c2cc1OC (stereo not drawn)	11.6
COc1ccc(C=O)cc1Cn1ccnc1C.Cl	15.4
Cc1cccn2c(=O)c3cc(C(=O)NCCc4ccccc4)c(=N)n(CCCn4ccnc4)c3nc12	-61.3
CCOC(=O)C1CCN(S(=O)(=O)c2ccc3[nH]c(=O)ccc3c2)CC1	-2.48
CC(C)OCCCn1c(=NC(=O)c2cccs2)c(C#N)cc2c(=O)n3ccccc3nc21	-67.1
O=C(c1cc2ccccc2o1)c1nc2c(n1O)CCCCC2	9.78
CC(NC(=O)c1ccccc1F)C(=O)O (stereo not drawn)	16.8
O=C(CCC(=O)c1ccc(F)cc1)OCc1nnc(-c2ccc([N+](=O)[O-])cc2)o1	1.72
O=c1c(Cl)c(NCc2ccco2)cnn1C12CC3CC(CC(C3)C1)C2	4.54
Cc1ccc(-c2cn(-c3ccc(OC(F)F)cc3)c3[n+]2CCCCC3)cc1.[Br-]	-13.3
Cc1ccccc1NC(=O)N1CCC(C(=O)c2ccc(F)cc2)CC1	17.6
Cc1ccc(N2CCN(CCCN3C(=O)C4CCCN4C3=O)CC2)cc1.Cl (stereo not drawn)	4.77
CCOCCCNC(=O)CN1CCN(Cc2ccccc2C)C1=O	4.41
Cc1nc2cc(NCc3nc4ccccc4n3Cc3ccccc3)ccc2n1C	-61.7
O=C(CCC(=O)N1CCOc2ccc(Cl)cc21)NCCCN1CCOCC1	12.5
CC(=O)Oc1ccc(/C(C)=N\N2CCN(Cc3ccc(Cl)cc3)CC2)cc1	-16.4
CC(=O)[O-].[K+].c1ccc2c(c1)OCCOCCOc1ccccc1OCCOCCO2	-80.7
COc1ccc(N2CCN(C(=O)c3ccc(Br)cc3)CC2)c([N+](=O)[O-])c1	-30.1
CN1CCCN(C(=O)/C=C/c2ccc(F)cc2)CC1	-5.11
CC(C)CN1CCC(=O)N([C@H](CO)c2ccccc2)CC1	12.6
Cc1cccc(OC(=O)NCCOC(=O)N(O)c2ccc(Cl)cc2)c1	1.04
COc1ccc(-c2csc(NC(=O)CN3C(=O)NC4(CCCC4)C3=O)n2)cc1	1.42
CCCCNC(=O)C1CCN(C/C(C)=C/c2ccccc2)CC1.O=C(O)C(=O)O	-33.9
CCOc1nc(C)cc(C)c1S(=O)(=O)c1ccc(Cl)cc1	9.36
CC(=O)N1CCN(Cc2nc3cc(NC(=O)Nc4ccccc4)ccc3n2C)CC1	15.5
